The text below walks through data of publication PMC6212790, “How bacterial xenogeneic silencer rok distinguishes foreign from self DNA in its resident genome”.

In all, about 33,000 sequences were measured (“e-score”: median about -0.038, highest 2% from about 0.33 on). Only a selection was taken, and the highest values are over-represented in it overall.

The target in this assay is T1, GST-Rok-C97-191 (Bacillus subtilis subsp. subtilis str. …, UniProt O34857 97-191).
T1 sequence: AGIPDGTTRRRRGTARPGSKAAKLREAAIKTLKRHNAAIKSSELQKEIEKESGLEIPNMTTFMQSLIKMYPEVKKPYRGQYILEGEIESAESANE
Briefly: protein binding microarray; Rok is a gene silencer of Bacillus subtilis; high values mean tight binding. The following applies: protein: recombinant; tags: GST (pTH5325, pDEST15-Magic modified); dsDNA, one strand shown. In outline: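 Each has a 25-mer constant primer and a 35-mer variable part from a de Bruijn sequence of order 10, covering every non-palindromic 8-mer at least 32 times (palindromic 16). Preference for each 8-mer is given as a rank-based, unitless enrichment score (E-score). Its range runs from 0.5 (most favored) to −0.5 (most disfavored).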
For the sequence ATATGGTG, the binding signal worked out at 0.159 E-score.
As for CTCTCTAC, the figure is 0.064 E-score.
With AAGGAAGC the figure was -0.125 E-score; with GAACAGAC, -0.0366 E-score; with CATGTACA, 0.317 E-score.
As for CGATCTAC, the figure is 0.335 E-score; as for CCTTTTCC, -0.198 E-score; as for AATATAGT, 0.337 E-score.
Take ACTCAGGC: the binding signal was determined as -0.123 E-score.
For the sequence AGAGGTTG, the binding signal amounted to -0.0137 E-score.
With CTGTCTCA the figure was -0.118 E-score; with CCTACTAG, 0.18 E-score; with AAAACTGC, -0.0367 E-score.
With GCTACGGA the figure was -0.0221 E-score; with AACTAACG, 0.263 E-score; with AAAATACG, 0.266 E-score.
With CACTACCC the figure was -0.0292 E-score.
As for CTTTGCGC, the binding signal amounted to -0.101 E-score.
As for GGTCCCAA, the figure is -0.183 E-score.
With GTACCATA the figure was 0.362 E-score.
With ACTATACA the figure was 0.302 E-score; with AACTACTG, 0.424 E-score.
Consider ATGATCCA, for which the binding signal was determined as 0.0416 E-score.
With AACAACAA the figure was 0.1 E-score; with ATTAACTG, 0.214 E-score; with AATTTTAC, 0.384 E-score.
With TACACATA the figure was 0.203 E-score; with CGCCACCG, -0.0411 E-score.
As for GGTATAAA, the figure is 0.352 E-score; as for GTAAACTA, 0.364 E-score; as for GGAATCAC, -0.0168 E-score.
With AGGTATTC, the binding signal was -0.0121 E-score.
As for CAATCTGC, the figure is 0.0189 E-score; as for CTGTCCCA, -0.0317 E-score; as for CTACCTTA, 0.264 E-score.
Regarding AGTATTTA, the binding signal is 0.301 E-score.
For GAGAAATC, the binding signal was 0.0248 E-score.
As for GTAATGTA, the figure is 0.339 E-score.
As for CAAATATG, the figure is 0.161 E-score; as for ACTAGTAG, 0.404 E-score.
With CGATCGAA the figure was 0.239 E-score; with AAAATAGA, 0.271 E-score; with AATACATA, 0.308 E-score.
ATTCAATG: the binding signal was -0.0215 E-score.
As for ACTCTACT, the figure is 0.273 E-score; as for CTGACATA, -0.188 E-score; as for CAATTTAA, 0.0656 E-score.
As for AAACGTTA, the figure is 0.0818 E-score; as for GCTTACAC, -0.028 E-score.
With GTAATTAC the figure was 0.43 E-score.
Take CACTACTC: the binding signal came to -0.0277 E-score.
As for CCAGTTCG, the figure is -0.177 E-score; as for AATACTAA, 0.287 E-score.
As for TCTGGGAA, the figure is 0.0446 E-score.
With GGAAATTA the figure was 0.28 E-score; with AATCTAAC, 0.199 E-score; with AAAGTTCT, 0.145 E-score.
Consider CATGTCAA, for which the binding signal is -0.0291 E-score.
As for GCTGCTAC, the figure is 0.0824 E-score; as for AAAGTTCG, 0.0847 E-score.
With GTTAATTA, the binding signal was 0.19 E-score.
With ATACATAC the figure was 0.338 E-score; with CTTTATAC, 0.227 E-score; with ACAGATAT, 0.185 E-score.
With AGGTAGAT the figure was 0.36 E-score; with AAATGTAC, 0.364 E-score; with TCATGGAA, -0.0558 E-score.
With CTGCAACA the figure was 0.0545 E-score.
Consider GATATATA, for which the binding signal was 0.358 E-score.
As for CCCAACTA, the figure is 0.257 E-score; as for AACCAAAA, 0.0375 E-score.
With AAGTAAAC the figure was 0.116 E-score; with AAGATTGC, -0.0164 E-score; with ACCCGCTA, 0.0179 E-score.
Regarding TATTAATA, the binding signal was 0.352 E-score.
GTAGTGTA: the binding signal worked out at 0.118 E-score.
As for GCTATCCA, the figure is 0.0235 E-score.
As for CATGTAAA, the figure is 0.25 E-score; as for ACTACTCA, 0.265 E-score.
With CGTATTTA the figure was 0.318 E-score; with CCTATAAG, 0.0895 E-score; with ATCTTAGG, -0.016 E-score.
In the case of CAGCAAGA, the binding signal came to 0.159 E-score.
With AGAGCCAG, the binding signal was -0.194 E-score.
For the sequence GAGTAATA, the binding signal turned out to be 0.182 E-score.
On to CAGTTTCA, for which the binding signal is -0.125 E-score.
As for CACTACTA, the figure is 0.344 E-score.
With TAGTTATA the figure was 0.39 E-score; with ATAGTACA, 0.347 E-score; with CAATGACG, -0.168 E-score.
As to AATACAAA, the binding signal was found to be 0.313 E-score.
With GAAGCCGA the figure was -0.0818 E-score; with ACTTTCTA, 0.386 E-score; with GTGCAAAA, 0.0465 E-score.
With AAAATACC the figure was 0.357 E-score.
